Experimental data taken from PubChem BioAssay AID1619 (SRMLSC, 2009).
Screen size: about 220,000 compounds; about 830 (0.38%) were called active.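 The calls were made as follows: active = compound inhibiting the enzyme by more than half at any dose during confirmatory dose-response retesting; inconclusive = strong single-dose inhibitors picked by rank but not retested; inactive = the rest.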 A selection follows. Potency and affinity values are given separately.

Target: Leucine aminopeptidase (Plasmodium falciparum (isolate 3D7)) (UniProt Q8IL11)
Test: P. falciparum M17LAP inhibitors, primary screen, biochemical, fluorogenic H-Leu-NHMec substrate, 1536-well (AID 1619);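 also: plate controls were full reaction with DMSO carrier for no effect and no enzyme background for full effect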
Conditions: recombinant M17LAP, H-Leu-NHMec fluorogenic kinetic assay; at 30 µM; hits give high values

Chain of Leucine aminopeptidase (Plasmodium falciparum (isolate 3D7)) (Q8IL11 whole entry, looked up): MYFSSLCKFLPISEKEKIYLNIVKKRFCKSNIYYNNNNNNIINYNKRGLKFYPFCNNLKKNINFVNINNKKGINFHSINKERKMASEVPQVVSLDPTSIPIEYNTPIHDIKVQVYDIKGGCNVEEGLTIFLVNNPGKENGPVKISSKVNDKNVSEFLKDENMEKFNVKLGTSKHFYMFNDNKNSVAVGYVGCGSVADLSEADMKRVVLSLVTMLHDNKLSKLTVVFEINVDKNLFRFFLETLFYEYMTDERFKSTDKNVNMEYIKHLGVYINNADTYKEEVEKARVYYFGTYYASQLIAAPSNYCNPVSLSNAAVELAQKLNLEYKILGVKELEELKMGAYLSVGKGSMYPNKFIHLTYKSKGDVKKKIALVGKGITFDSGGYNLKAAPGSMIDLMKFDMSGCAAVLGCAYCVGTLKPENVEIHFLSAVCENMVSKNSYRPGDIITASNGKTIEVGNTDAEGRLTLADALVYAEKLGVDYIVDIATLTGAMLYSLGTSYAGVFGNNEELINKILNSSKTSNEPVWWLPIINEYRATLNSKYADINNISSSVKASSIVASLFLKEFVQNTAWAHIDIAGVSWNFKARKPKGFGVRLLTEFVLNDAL

inhibition, inactive:
CCOC(=O)C[N+](C)(C)CCOC1CC2CCC1(C)C2(C)C (stereo not drawn) 3.08%, O=C(c1cnn2c(C(F)(F)F)cc(-c3ccc4c(c3)OCO4)nc12)N1CCCCC1 6.7%, O=C(NCCC1=CCCCC1)C1CCN(C(=O)Cc2ccccc2)CC1 6.09%, O=C(CSc1n[nH]c(-c2cccs2)n1)N1CCCc2ccccc21 1.29%, Fc1ccc(CNc2nc3ccccc3n3cnnc23)cc1 -2.38%, CCOC(=O)C1CN(S(=O)(=O)c2ccccc2)CCN1S(=O)(=O)c1ccccc1 (stereo not drawn) -13.2%, CCCCCn1c(CNC(=O)COC)nc2ccccc21 -1.06%, CN(CC(=O)Nc1ccc(N2CCOCC2)cc1)CC(=O)Nc1cccc(C#N)c1 17.1%, CC(C)(C)c1ccc(C(=O)CSc2n[nH]c(=O)[nH]c2=O)cc1 -4.96%, CC(C)(C)c1ccc(C(=O)CSc2nc3ccccc3c(=O)[nH]2)cc1 9.78%, Cc1ccc(C(=O)CSc2n[nH]c(C)n2)cc1 46.4%, Cc1nc(SCC(=O)c2ccc(F)cc2)n[nH]1 19.2%, CC(C)Oc1ccc(C(CC(=O)O)NC(=O)C(Sc2ccccc2)c2ccccc2)cc1 (stereo not drawn) 19.5%, CC(C)Oc1ccc(C(CC(=O)O)NC(=O)C2CCCCC2)cc1 (stereo not drawn) 4.14%, O=C(CCC(=O)Nc1ccccc1)NNC(=O)c1ccccc1Cl -1.79%, CCCN1Cc2cccc(C(=O)Nc3ccc(C)cc3)c2C1=O -1.02%, COCCNC(=S)N1CCC(Cc2ccccc2)CC1 1.83%, CC(=O)Nc1ccc(Sc2ccccc2C(=O)O)cc1 6.89%, CCOC(=O)C1CCCN(C(=O)c2cc(Nc3ccc(OC)cc3OC)nc3ccccc23)C1 (stereo not drawn) -1.02%, O=C(NCCc1ccc(S(=O)(=O)N2CCCC2)cc1)c1cccs1 22.4%, O=C(CSc1nnc(CNC(=O)c2ccco2)o1)Nc1ccccc1 21.5%, COc1ccc2nc(N3CCCCC3)c(/C=C3\SC(=S)NC3=O)cc2c1 15.3%, O=C1NC(=S)S/C1=C\c1cc2ccccc2nc1N1CCCCC1 8.4%, O=C(CSCc1ccccc1Br)N/N=C/c1ccc(OCC(=O)N2CCCCC2)cc1 9.49%, O=C1NC2(CCCCC2)C(=O)N1/N=C/c1ccccc1Br -1.17%, CCCc1nc2ccccc2c(=O)n1/N=C/c1ccc(O)cc1 -6.52%, CCCc1nc2ccccc2c(=O)n1/N=C/c1ccccc1O -13.5%, Cc1ccc(-c2ccc(NC(=O)C3C4C=CC(C4)C3C(=O)O)cc2)o1 (stereo not drawn) 51.5%, Cc1ccc(-c2cccc(NC(=O)C3C(C(=O)O)[C@@H]4C=C[C@H]3C4)c2)o1 (stereo partly drawn) 22.7%, CCOC(=O)C/C(C)=N/NC(=O)C1CC1(c1ccccc1)c1ccccc1 (stereo not drawn) -7.82%, Cc1cc(NC(=O)c2ccc(NC(=O)C3CC3)cc2)no1 -1.13%, COc1ccc(Br)cc1CN(C)C(C)C(=O)Nc1cccc(C(C)=O)c1 (stereo not drawn) -4.69%, Cc1ccc(NC(=O)Cn2cc3c(n2)CCC(C)C3)cc1 (stereo not drawn) -7.43%, CC1CCc2nn(CC(=O)Nc3ccc(F)cc3F)cc2C1 (stereo not drawn) 6.54%, CC1CCN(S(=O)(=O)c2ccc3ncn(CC(=O)N(C)Cc4ccccc4)c(=O)c3c2)CC1 3.66%, COc1ccc(N2C(=O)CCC(C(=O)N3CCCCCC3)C2c2ccc(OC)c(OC)c2)cc1 (stereo not drawn) -1.54%, CCCCC(CC)C(=O)NCC(C)NC(=O)C(CC)CCCC (stereo not drawn) 2.99%, CCOc1ccc(C(=O)NCC(=O)OCC(=O)Nc2ccccc2OCC)cc1 0.01%, CC(OC(=O)Cc1coc2ccc3ccccc3c12)C(=O)Nc1ncc(Cl)cc1Cl (stereo not drawn) 5.82%, Cn1c(=O)[nH]c(=O)c2c1nc(NC1CCCCC1)n2CC(=O)NC1CCCCC1 10.2%, COc1cccc(NC(=O)CC2COc3ccccc3O2)c1 (stereo not drawn) 7.49%, COc1cc(OC)c(OC)cc1NC(=O)CC1COc2ccccc2O1 (stereo not drawn) -17.5%, COc1ccc(C)cc1NC(=O)CC1COc2ccccc2O1 (stereo not drawn) 4.49%, COc1ccc(NC(=O)CCC2COc3ccccc3O2)c(OC)c1 (stereo not drawn) 11.9%, FC(F)(F)c1ccccc1NC(=S)N1CCN(c2ccccn2)CC1 1.6%, Oc1cc(Cc2ccccc2)cnc1CN1CCOCC1 -3.17%, CCCCCOP(=O)(c1ccccc1)c1ccccc1 -7.38%, CCc1ccc(-n2c(SCC(=O)N3Cc4ccccc4CC3C(=O)O)nnc2-c2ccncc2)cc1 (stereo not drawn) -6.38%, CC(c1ccon1)N(C)Cc1c(C(=O)N(C)Cc2ccccc2)nc2ccccn12 (stereo not drawn) 11.8%, Cc1cc(C(=O)CSc2cccc[n+]2[O-])c(C)n1-c1ccc(Br)cc1 1.39%, CCN1c2ccccc2-c2nc3ccccc3n2C1c1cccnc1 (stereo not drawn) -45%, O=C(COC(=O)CCC(=O)c1ccc(Cl)cc1)NC1CC1 10.9%, O=C(c1ccccc1Cl)N1CCn2c1nc1ccccc12 24.5%, CCOCCCn1c(SCC(=O)Nc2cc(C(C)(C)C)nn2-c2ccccc2)nc2ccccc2c1=O -8.18%, O=C1/C(=C/c2ccc([N+](=O)[O-])cc2)C=C(c2ccccc2)N1c1ccccc1 1.75%, O=C(O)c1cccc(N2C(=O)/C(=C/c3ccc([N+](=O)[O-])cc3)C=C2c2ccccc2)c1 31.6%, CCOC(=O)CC(=O)CSc1nc(C)cc(C)c1C#N -4.47%, COc1cc(NC(=O)c2cccc(C)c2)c(OC)cc1NC(=O)CN1CCOCC1 14.9%, O=C(O)COc1ccccc1/C=C1\SC(=S)N(c2cccnc2)C1=O 10.2%, O=C(O)COc1ccccc1/C=C1\SC(=Nc2ccc(F)cc2)N(c2ccc(F)cc2)C1=O 2.19%, Cc1ccccc1/C=C1\SC(=S)N(/N=C/c2cc([N+](=O)[O-])ccc2O)C1=O 15.5%, CN1C(=O)S/C(=C\c2ccccc2OCc2ccc(C(=O)O)cc2)C1=O 5.62%, Cc1cccc(C2c3[nH]c4ccccc4c3CCN2C(=O)c2cn(C)c3ccccc3c2=O)n1 (stereo not drawn) 8.5%, COCCCNC(=S)N/N=C/c1ccccc1O 19.4%, CCc1ccc(NC(=O)CSc2nnc(CC)c(CC)n2)cc1 29.2%, CCc1nnc(SCC(=O)Nc2ccccc2)nc1CC 21.8%, O=C(CSC1=NCCN1)Nc1cccc(C(F)(F)F)c1 -6.47%, Cc1cc(C)nc(SCc2nnc(SCC(=O)Nc3ccc(Cl)c(C(F)(F)F)c3)o2)n1 10.2%, CNCC(=O)Nc1ccc(Cl)c(C(F)(F)F)c1 -1.94%, O=C(O)CCCC(=O)Nc1cccc(C(F)(F)F)c1 24.8%, Cc1cc(C)nc(/N=C(\NC(=O)C(C)(C)C)Nc2ccc(F)cc2)n1 12.7%, CN(C)CCNC(=S)Nc1ccc(-c2nc3ccccc3[nH]2)cc1 18.8%, COc1ccc(-c2csc3nc(C)nc(N4CCN(c5ccc(C(C)=O)cc5)CC4)c23)cc1OC -3.5%, COCCSc1ccccc1C(=O)N1CCCC(C)C1 (stereo not drawn) -3.2%, CC(C)(C)C(=O)Nc1cccc(-c2ncon2)c1 1.81%, NS(=O)(=O)c1ccc(NC(=O)Cn2ncc3c2-c2ccccc2OC3)cc1 -1.22%, COc1cccc(CNC(=O)Cc2c(C(=O)O)[nH]c3ccccc23)c1 8.02%, COc1ccc(OC)c(CNC(=O)Cc2c(C(=O)O)[nH]c3ccccc23)c1 28.4%, Cc1ccc(NC(=O)C(=O)NCC2CCCO2)cc1C (stereo not drawn) -1.64%, COc1ccc(S(=O)(=O)Nc2nncs2)cc1 54.3%, COCc1nnc(NS(=O)(=O)c2ccc(C)cc2)s1 4.91%, COCc1cc(C)nc(SCC(=O)Nc2ccccc2C)c1C#N -1.72%, Cc1nc(SCC(=O)Nc2ccc(F)cc2)c(C#N)c(C)c1CC(=O)c1ccc(Br)cc1 -7.6%, Cc1ccc(C)c(NC(=O)CSc2nc(C)cc(C)c2C#N)c1 11.2%, COc1ccc(-c2cc(C(F)(F)F)c(C#N)c(SCC(=O)Nc3ccccc3C#N)n2)cc1 -5.46%, Cc1cc(C)c(C#N)c(SCC(=O)Nc2ccc3c(c2)OCO3)n1 2.63%, Cc1cc(C)c(C#N)c(SCC(=O)Nc2ccccc2C)n1 -11.6%, Cc1cc(C)c(C#N)c(SCC(=O)Nc2ccccc2C(N)=O)n1 -14.1%, Cc1ccccc1NC(=O)CSc1nc(N)c(C#N)cc1C#N -1.94%, O=C(NCCc1c[nH]c2ccccc12)/C(=C/c1cccnc1)NC(=O)c1cccs1 7.81%, Cc1ccc(NC(=O)CCCN2C(=S)NC(C)(C)CC2C)cc1 (stereo not drawn) 4.19%, CCCN(c1nc(C)cc(OC)n1)S(=O)(=O)c1ccccc1 -8.31%, N#CC1=C(N)Oc2n[nH]c(-c3cccs3)c2C1c1cccnc1 (stereo not drawn) 24.1%, Cc1cc(-c2[nH]nc3c2C(c2ccsc2)C(C#N)=C(N)O3)c(C)s1 (stereo not drawn) 45.6%, N#CC1=C(N)Oc2n[nH]c(-c3ccncc3)c2C1c1ccsc1 (stereo not drawn) 27.9%, CCOc1ccc(-c2[nH]nc3c2C(c2cccnc2)C(C#N)=C(N)O3)cc1 (stereo not drawn) 24.6%, Cc1cc(-c2[nH]nc3c2C(c2ccc(Cl)cc2)C(C#N)=C(N)O3)c(C)s1 (stereo not drawn) 23.3%, COc1ccc(-c2[nH]nc3c2C(c2ccsc2)C(C#N)=C(N)O3)cc1 (stereo not drawn) 72.1%
